5 compounds from the supplement of paper PMC6897291 can be followed below.

This experiment relates to RIVA. Put plainly: growth inhibition by drug plus 177Lu-lilotomab satetraxetan (1 - RLU/untreated control) (fraction); higher = stronger inhibition. The following applies: 177Lu-lilotomab satetraxetan 0.5 ug/ml. As to the method:
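RIVA (RI-1) ABC-DLBCL cells were pretreated or not for 18 h with 0.5 ug/ml 177Lu-lilotomab satetraxetan (600 MBq/mg), washed and seeded (3000 cells/well) on 384-well plates pre-printed with the Selleck Cambridge Cancer Compound library. Viability was read by RealTime-Glo luminescence on days 3-6 after seeding. Effect = 1 - RLU/mean RLU of the 48 untreated no-drug control wells per plate; Bliss score = (M-E)/(1-Fa).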

For the compound `CN1CCN(c2cccc(Nc3nc4c(-c5ccc(S(C)(=O)=O)cc5)cccn4n3)c2)CC1`, the “growth inhibition by drug plus 177Lu-lilotomab satetraxetan” value (shortened to “growth inhibition”) is, setting by setting: (10 nM, time (day): 3) 0.369; (10 nM, time (day): 4) 0.484; (10 nM, time (day): 5) 0.496; (10 nM, time (day): 6) 0.524; (100 nM, time (day): 3) 0.396; (100 nM, time (day): 4) 0.419. Also, the “growth inhibition” value was determined as 0.425 (100 nM, time (day): 5) and 0.401 (100 nM, time (day): 6).
On to `Cc1cnc(Nc2ccc(OCCN3CCCC3)cc2)nc1Nc1cccc(S(=O)(=O)NC(C)(C)C)c1`, for which the “growth inhibition” value reads like this: (10 nM, time (day): 3) 0.273; (10 nM, time (day): 4) 0.437; (10 nM, time (day): 5) 0.468; (10 nM, time (day): 6) 0.492; (100 nM, time (day): 3) 0.205; (100 nM, time (day): 4) 0.275. The “growth inhibition” value reads like this: (100 nM, time (day): 5) 0.289; (100 nM, time (day): 6) 0.307.
Turning to `O=C(O)CC[C@H]1CC[C@@](c2cc(F)ccc2F)(S(=O)(=O)c2ccc(Cl)cc2)CC1`, the “growth inhibition” value by setting is: (10 nM, time (day): 3) 0.613; (10 nM, time (day): 4) 0.631; (10 nM, time (day): 5) 0.645; (10 nM, time (day): 6) 0.643; (100 nM, time (day): 3) 0.453; (100 nM, time (day): 4) 0.522. For the same compound, the “growth inhibition” value is 0.543 (100 nM, time (day): 5) and 0.556 (100 nM, time (day): 6).
With `Cc1cc(O)c2c(c1)C(=O)c1cccc(O)c1C2=O` [Chrysophanic acid (Chrysophanol)], the “growth inhibition” value reads like this: (10 nM, time (day): 3) 0.425; (10 nM, time (day): 4) 0.48; (10 nM, time (day): 5) 0.511; (10 nM, time (day): 6) 0.511; (100 nM, time (day): 3) 0.489; (100 nM, time (day): 4) 0.543. The “growth inhibition” value by setting is: (100 nM, time (day): 5) 0.559; (100 nM, time (day): 6) 0.574.
Turning to `NC(=O)c1ccc(-c2nc(-c3ccccn3)c(-c3ccc4c(c3)OCO4)[nH]2)cc1`, the “growth inhibition” value runs as follows: (10 nM, time (day): 3) 0.633; (10 nM, time (day): 4) 0.64; (10 nM, time (day): 5) 0.642; (10 nM, time (day): 6) 0.63; (100 nM, time (day): 3) 0.438; (100 nM, time (day): 4) 0.521. The “growth inhibition” value (100 nM, time (day): 5) amounted to 0.528 and the “growth inhibition” value (100 nM, time (day): 6) turned out to be 0.52.
